Assay results reported in PubChem BioAssay AID1159580 (chemical genetic matrix, 2015).
Out of some 5,500 compounds screened, about 2,000 (36%) were called active. About 18% were inconclusive and are not listed. Rule as the data show it: active = normalized growth mostly below about 0.91 (no sharp cut-off); inconclusive = no clear call, values can overlap the other calls; inactive = mostly above about 0.92. The list shows a part of the results.

Experiment: chemical genetic growth profiling, strain panel (AID 1159580);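 also: tested at 20 µM; growth read once vehicle control cultures reached saturation at 30 °C; 1 = growth at the plate median or of vehicle wells; lower values mean less growth of the strain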
Settings: growth OD

Measured: normalized growth

CC1(C)C(=O)[C@@H]2C[C@@]3(O)C4=CC(=O)O[C@@H](c5ccoc5)[C@]4(C)CCC3[C@@](C)(C2=O)[C@H]1CC(=O)O (some centres not stated)
inactive: S. cerevisiae deletion strains, locus YJR066W, strain TOR1, hits give low values 0.941 | S. cerevisiae deletion strains, locus YKL009W, strain mrt4, hits give low values 0.998 | S. cerevisiae deletion strains, locus YKL068W, hits give low values 1 | S. cerevisiae deletion strains, locus YKL085W, strain MDH1 (second series), hits give low values 0.99 | S. cerevisiae deletion strains, locus YKL085W, strain MDH1, hits give low values 0.99 | S. cerevisiae deletion strains, locus YKL160W, strain elf1, hits give low values 1.01 | S. cerevisiae deletion strains, locus YKR001C, strain vps1, hits give low values 0.992 | S. cerevisiae deletion strains, locus YKR026C, strain gcn3, hits give low values 1.01 | S. cerevisiae deletion strains, locus YKR091W, strain srl3, hits give low values 1 | S. cerevisiae deletion strains, locus YLL001W, strain dnm1, hits give low values 1.01 | S. cerevisiae deletion strains, locus YLL026W, hits give low values 1.01 | S. cerevisiae deletion strains, locus YLL041C, strain sdh2, hits give low values 1.01 | S. cerevisiae deletion strains, locus YLR027C, strain aat2, hits give low values 1.01 | S. cerevisiae deletion strains, locus YLR039C, strain RIC1, hits give low values 1.1 | S. cerevisiae deletion strains, locus YLR058C, strain SHM2, hits give low values 1.01 | S. cerevisiae deletion strains, locus YLR102C, strain apc9, hits give low values 0.997 | S. cerevisiae deletion strains, locus YLR113W, strain HOG1, hits give low values 0.986 | S. cerevisiae deletion strains, locus YLR221C, strain rsa3, hits give low values 1.01 | S. cerevisiae deletion strains, locus YLR258W, strain gsy2, hits give low values 0.996 | S. cerevisiae deletion strains, locus YLR262C, strain YPT6 (second series), hits give low values 1.01 | S. cerevisiae deletion strains, locus YLR262C, strain YPT6, hits give low values 1.08 | S. cerevisiae deletion strains, locus YLR268W, strain sec22, hits give low values 1 | S. cerevisiae deletion strains, locus YLR320W, strain mms22, hits give low values 0.995 | S. cerevisiae deletion strains, locus YLR330W, strain CHS5, hits give low values 1 | S. cerevisiae deletion strains, locus YLR342W, strain FKS1, hits give low values 0.997 | S. cerevisiae deletion strains, locus YLR357W, strain rsc2, hits give low values 1 | S. cerevisiae deletion strains, locus YLR370C, strain arc18, hits give low values 1.01 | S. cerevisiae deletion strains, locus YLR371W, strain rom2, hits give low values 1.01 | S. cerevisiae deletion strains, locus YLR384C, strain iki3, hits give low values 0.992 | S. cerevisiae deletion strains, locus YLR418C, strain cdc73, hits give low values 1 | S. cerevisiae deletion strains, locus YML016C, strain PPZ1, hits give low values 1 | S. cerevisiae deletion strains, locus YML032C, strain rad52, hits give low values 0.983 | S. cerevisiae deletion strains, locus YML120C, strain ndi1, hits give low values 1.02 | S. cerevisiae deletion strains, locus YML124C, strain tub3, hits give low values 1 | S. cerevisiae deletion strains, locus YMR058W, strain fet3, hits give low values 1.02 | S. cerevisiae deletion strains, locus YMR078C, strain ctf18, hits give low values 0.985 | S. cerevisiae deletion strains, locus YMR125W, strain sto1, hits give low values 0.997 | S. cerevisiae deletion strains, locus YMR129W, hits give low values 1 | S. cerevisiae deletion strains, locus YMR205C, strain PFK2, hits give low values 0.999 | S. cerevisiae deletion strains, locus YMR223W, strain ubp8, hits give low values 0.99 | S. cerevisiae deletion strains, locus YMR231W, strain pep5, hits give low values 0.976 | S. cerevisiae deletion strains, locus YMR263W, strain SAP30, hits give low values 1.02 | S. cerevisiae deletion strains, locus YMR307W, strain GAS1, hits give low values 1.06 | S. cerevisiae deletion strains, locus YNL067W, strain RPL9B, hits give low values 1 | S. cerevisiae deletion strains, locus YNL071W, strain lat1, hits give low values 1.01 | S. cerevisiae deletion strains, locus YNL128W, strain TEP1, hits give low values 1.02 | S. cerevisiae deletion strains, locus YNL183C, strain NPR1, hits give low values 0.946 | S. cerevisiae deletion strains, locus YNL209W, strain ssb2, hits give low values 1.03 | S. cerevisiae deletion strains, locus YNL233W, strain BNI4, hits give low values 1.02 | S. cerevisiae deletion strains, locus YNL248C, strain rpa49, hits give low values 1.02 | S. cerevisiae deletion strains, locus YNL250W, strain rad50, hits give low values 1 | S. cerevisiae deletion strains, locus YNL271C, strain bni1, hits give low values 1 | S. cerevisiae deletion strains, locus YNL298W, strain CLA4, hits give low values 0.977 | S. cerevisiae deletion strains, locus YNL307C, strain MCK1, hits give low values 0.99 | S. cerevisiae deletion strains, locus YNL322C, strain KRE1 (second series), hits give low values 0.999 | S. cerevisiae deletion strains, locus YNR049C, strain mso1, hits give low values 0.999 | S. cerevisiae deletion strains, locus YNR052C, strain pop2, hits give low values 0.984 | S. cerevisiae deletion strains, locus YOL006C, strain TOP1, hits give low values 1.09 | S. cerevisiae deletion strains, locus YOL012C, strain htz1 0.886 | S. cerevisiae deletion strains, locus YOL147C, strain pex11, hits give low values 0.995 | S. cerevisiae deletion strains, locus YOR001W, strain rrp6, hits give low values 1.03 | S. cerevisiae deletion strains, locus YOR061W, strain CKA2, hits give low values 1.01 | S. cerevisiae deletion strains, locus YOR069W, strain VPS5, hits give low values 1.01 | S. cerevisiae deletion strains, locus YOR070C, strain gyp1, hits give low values 1.01 | S. cerevisiae deletion strains, locus YOR080W, strain dia2, hits give low values 1 | S. cerevisiae deletion strains, locus YOR083W, strain WHI5, hits give low values 1 | S. cerevisiae deletion strains, locus YOR106W, strain vam3, hits give low values 1.01 | S. cerevisiae deletion strains, locus YOR136W, strain idh2, hits give low values 0.989 | S. cerevisiae deletion strains, locus YOR144C, strain elg1, hits give low values 0.989 | S. cerevisiae deletion strains, locus YOR184W, strain ser1, hits give low values 1.01 | S. cerevisiae deletion strains, locus YOR231W, strain MKK1, hits give low values 0.998 | S. cerevisiae deletion strains, locus YOR265W, strain rbl2, hits give low values 1.02 | S. cerevisiae deletion strains, locus YOR270C, strain vph1, hits give low values 1.06 | S. cerevisiae deletion strains, locus YOR290C, strain snf2, hits give low values 1.01 | S. cerevisiae deletion strains, locus YOR316C, strain cot1, hits give low values 0.994 | S. cerevisiae deletion strains, locus YPL051W, strain arl3, hits give low values 1.05 | S. cerevisiae deletion strains, locus YPL078C, strain atp4, hits give low values 1.01 | S. cerevisiae deletion strains, locus YPL106C, strain sse1, hits give low values 1.04 | S. cerevisiae deletion strains, locus YPL240C, strain hsp82, hits give low values 1.01 | S. cerevisiae deletion strains, locus YPL241C, strain CIN2, hits give low values 1.01 | S. cerevisiae deletion strains, locus YPL256C, strain CLN2, hits give low values 0.984 | S. cerevisiae deletion strains, locus YPR119W, strain clb2, hits give low values 0.991 | S. cerevisiae deletion strains, locus YPR141C, strain kar3, hits give low values 1.01 | S. cerevisiae deletion strains, locus YPR163C, strain tif3, hits give low values 0.99 | S. cerevisiae deletion strains, locus YPR167C, strain met16, hits give low values 1 | S. cerevisiae deletion strains, strain wtn01, hits give low values 1.01 | S. cerevisiae strains, strain wild type, hits give low values 1.01
